This is a sample that favours compounds with a hit; in the whole collection about 2.2% have one here.
SMARCA2 act = activators of SMARCA2 function; MG213 cells, MMTV-luciferase reporter, dexamethasone, overnight; activation, % at 9.1 µM; 370,000 compounds, 1% hits; AID 652017; in the data active = activation above about 7.8%;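 also: 0% = vehicle wells and 100% = reference activator wells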
Hsp70 activator = switches on Hsp70 transcription; HeLa Hsp70 promoter luciferase reporter, luminescence; scaled: vehicle 0, proteasome-inhibitor control 100%; activation, % at 10 µM; 200,000 compounds, 0.04% hits; AID 1203;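 active = activation above the mean across all tested compounds plus 3 SD, cutoff set per campaign, cut at about 5.5% in these data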;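 also: 100% = MG132 at 30 µM as the positive control and 0% = DMSO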
HIF act = HIF pathway transcriptional activation | U2OS HRE-luciferase reporter, luminescence; normalized: DMSO 0%, desferrioxamine 100% | activation, % at 7.5 µM (by protocol) | 300,000 compounds, 0.32% hits | AID 1910;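 active = mean activation of at least 10% of the iron chelator positive control signal, with at least half of replicates also reaching 10%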
GAA850 FXN act = activators of GAA850 frataxin (FXN) promoter; 360,000 compounds, 0.56% hits; activation, % at 6 µM; HEK293 lucGAA850 FXN promoter luciferase reporter, 24 h; percent of 10 µM SAHA response;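 active = activation above the average of all compounds screened plus 3 SD, cutoff fixed separately per campaign, cut at about 7.5% in these data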;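 also: 0% = DMSO wells and 100% = 10 µM SAHA wells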
GalR3 antagonist = human GalR3 antagonism; O60755; AID 651719; HEK293 GalR3-CNG cAMP membrane potential fluorescence; galR3 body fused to GalR1 C-terminus; inhibition, % at 3 µM; 360,000 compounds, 0.44% hits;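 active = inhibition above the screen-wide average plus 3 SD, cut at about 13% in these data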;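 also: forskolin and galanin both at EC90 stimulate the cells; cAMP rise reported by CNG channel membrane potential dye signal; 0% = forskolin plus galanin with DMSO and 100% = forskolin alone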
Target sequence (O60755 1-299 limits assumed): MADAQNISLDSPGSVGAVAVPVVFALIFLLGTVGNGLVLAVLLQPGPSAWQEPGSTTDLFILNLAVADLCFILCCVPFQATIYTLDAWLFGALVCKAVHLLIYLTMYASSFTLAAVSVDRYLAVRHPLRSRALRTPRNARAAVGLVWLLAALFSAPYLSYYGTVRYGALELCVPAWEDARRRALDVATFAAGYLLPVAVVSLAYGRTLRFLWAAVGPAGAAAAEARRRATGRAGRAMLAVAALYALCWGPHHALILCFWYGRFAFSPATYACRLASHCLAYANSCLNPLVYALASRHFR
GAA30 counter = GAA30 FXN promoter activation counter-screen. shares compounds with GAA850 FXN act. HEK293 lucGAA30 FXN promoter luciferase, 24 h; DMSO = 0%, 5 µM ipriflavone = 100%. activation, % at 6 µM. 1,900 compounds, 66% hits;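 active = mean activation above the mean of solvent-only control wells plus 3 SD, cut at about 22% in these data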;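 also: counterscreen of GAA850 promoter hits where activity marks nonselective or luminescence artifacts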
GAA850 confirm = confirmation of GAA850 frataxin (FXN) promoter activators. shares compounds with GAA850 FXN act. HEK293 lucGAA850 FXN promoter luciferase reporter, 24 h; 100% = activation by SAHA. activation, % at 6 µM. 1,900 compounds, 86% hits;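 active = mean activation above a set limit taken from the primary screen, cut at about 8% in these data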;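 also: 0% = DMSO wells and 100% = 10 µM SAHA wells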
GalR3 antag conf = GalR3 (human) antagonism, confirmation; HEK293 GalR3 CNG cAMP biosensor, membrane potential fluorescence; galR3 fused to GalR1 carboxy tail; challenged with forskolin and galanin at EC90; shares compounds with GalR3 antagonist; 1,600 compounds, 59% hits; inhibition, % at 3 µM;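 active = inhibition above the primary screen's cutoff, the mean inhibition of all screened compounds plus 3 SD, cut at about 13% in these data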;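 also: 0% = forskolin plus galanin and 100% = forskolin alone with DMSO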
CNG parental = parental cell agonism counter-screen for GalR3 antagonists | shares compounds with GalR3 antagonist | 1,600 compounds, 10% hits | activation, % at 3 µM | HEK293-CNG parental cells, cAMP membrane potential fluorescence; normalised: DMSO wells 0%, forskolin wells 100% | AID 652268; in the data active = activation above about 1.3%
SMARCA2 conf = confirmation of SMARCA2 (BRM) function activators | shares compounds with SMARCA2 act | MG213 cells, MMTV-luciferase with dexamethasone, luminescence, overnight; MG213 cells expressing E1A, Rb sequestered; DMSO wells 0%, reference activator 100% | activation, % at 9.1 µM | 3,500 compounds, 30% hits;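 active = activation above its plate's cutoff, the mean activation of tested wells plus 3 SD, cut at about 7.9% in these data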
GAL4-VP16 Luc = activates GAL4-VP16 luciferase, flagging SMARCA2 activator hits | AID 686939 | 3,500 compounds, 41% hits | HEK293 GAL4-VP16 pG5luc reporter, luciferase luminescence; scaled: DMSO wells 0%, SAHA wells 100% | activation, % at 9.1 µM | shares compounds with SMARCA2 act;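 active = activation above the solvent-only control well mean plus 3 SD, averaged across control plates, cut at about 5.2% in these data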
* hit, by the source's call; nt = no result given.

SMILES | SMARCA2 act | Hsp70 activator | HIF act | GAA850 FXN act | GalR3 antagonist | GAA30 counter | GAA850 confirm | SMARCA2 conf | GAL4-VP16 Luc | others
COc1ccc(C2=Nn3c(nnc3C3CCCCC3)SC2)cc1OC | 14* | 0 | 0 | 13* | 49* | 14 | 13* | 14* | 7.3* | GalR3 antag conf=48*;CNG parental=1
Cc1ccsc1/C=C/c1ccc2cccc(O)c2n1 | 13* | 0 | 1 | 8.5* | -3 | 4 | 24* | -9 | 19*
COc1ccc(/C=C/S(=O)(=O)NCc2ccc(F)cc2)c(CNC(=O)OC(C)(C)C)c1 | -5 | nt | nt | nt | nt | nt | nt | nt | nt
C/C(=N\NC(=O)c1ccco1)c1ccc(NC(=O)c2ccccc2)cc1 | 5 | 0 | 2 | 5 | -5 | nt | nt | nt | nt
O=C(COC(=O)/C=C/c1cnc2ccccc2n1)NCC(F)(F)F | -2 | 1 | 0 | 1 | -1 | nt | nt | nt | nt
COc1ccc2c(CC(=O)Nc3ncc(C)s3)coc2c1 | 29* | 0 | 2 | 8.7* | 0 | 91* | 55* | 42* | 4
Cc1ccc(C(=O)c2sc3nc4c(cc3c2N)CCC4)cc1 | 9.1* | 0 | 2 | 8.4* | -1 | 100* | 41* | 8.4* | 8.3*
Cc1cc(C(=O)Cn2nc(C(=O)O)c3ccccc3c2=O)c(C)n1-c1ccc(F)cc1 | 0 | 0 | 0 | 1 | -4 | nt | nt | nt | nt
COc1ccc(-c2nn3c(C4CCCCC4)nnc3s2)cc1OC | 12* | 0 | -1 | 13* | 17* | 13 | 9.7* | 7 | 4 | GalR3 antag conf=24*;CNG parental=1
CC(=O)N1CCc2cc(S(=O)(=O)NC3CCN(C(=O)OCc4ccccc4)CC3)ccc21 | -8 | nt | nt | nt | nt | nt | nt | nt | nt
COc1ccc2c(c1)oc(=O)c1cc(OC)ccc12 | 9.1* | 0 | 3 | 7.9* | 3 | 122* | 44* | 20* | 6.5*
Nc1c(Br)cc2oc(-c3ccccc3)nc2c1Br | 9.5* | 0 | 2 | 7.9* | -10 | 102* | 41* | 12* | 7.2*
Cc1ccc(/C=C/C(=O)Nc2ccccc2C(N)=O)cc1 | 5 | 0 | 0 | 4 | nt | nt | nt | nt | nt | GalR3 antag conf=4;CNG parental=0
NC(=O)c1ccc(N2CCN(c3ccccc3O)CC2)c([N+](=O)[O-])c1 | 1 | 0 | -1 | -2 | -2 | nt | nt | nt | nt
COC(=O)[C@]12C[C@H](CC(=O)NCc3ccccc3)C(=O)N(Cc3ccccc3)C1=C[C@H](C(C)(C)C)O[C@@H]2C | -2 | nt | nt | nt | -7 | nt | nt | nt | nt
CCn1c(COc2ccccc2)nnc1SCC(=O)Nc1ccc(Oc2ccccc2)cc1 | -3 | nt | nt | nt | nt | nt | nt | nt | nt
O=C(NCCc1ccccc1)c1coc(=O)c(Br)c1 | 27* | nt | 4 | 8.0* | -7 | -2 | 21* | -9 | 5
Cc1ccccc1N=Cc1cccc(O)c1O | nt | 0 | -1 | 4 | nt | nt | nt | nt | nt
O=[N+]([O-])c1ccc(CN2[C@H](COCc3ccccc3)C=CS2(=O)=O)cc1 | -4 | nt | nt | nt | -1 | nt | nt | nt | nt
O=C(Nc1sc2c(c1C(=O)NCc1ccco1)CCCC2)c1ccc2c(c1)OCO2 | 8.9* | 1 | 4 | 10* | 1 | 69* | 31* | 4 | 8.3*
O=C(CS(=O)(=O)c1ccccc1)N1CCc2ccccc21 | 10* | 0 | 1 | 8.5* | 4 | 99* | 30* | 8.5* | 9.8*
COc1ccc(-c2cc(-c3cc(C)ccc3O)[nH]n2)cc1 | 16* | 0 | 4 | 13* | -7 | 53* | 46* | 17* | 5.8*
Oc1cccc2ccc(/C=C/c3cccs3)nc12 | 13* | 1 | 3 | 11* | -7 | 35* | 24* | -2 | 23*
O=C1N/C(=C/c2ccc(N3CCOCC3)o2)C(=O)N1c1ccccc1 | 14* | 1 | nt | 11* | 0 | 54* | 19* | 3 | 2
CCOC(=O)c1nc(S(C)(=O)=O)ncc1Cl | 34* | 0 | 0 | 41* | -6 | 63* | 73* | -1 | 4
SMILES | SMARCA2 act | Hsp70 activator | HIF act | GAA850 FXN act | GalR3 antagonist | GAA30 counter | GAA850 confirm | SMARCA2 conf | GAL4-VP16 Luc | others
CCC(=O)N1CCc2cc(Br)c(S(=O)(=O)N3CCC(C(=O)NCCCOC(C)C)CC3)cc21 | -3 | nt | nt | nt | nt | nt | nt | nt | nt
CN1CCCCC(NC(=O)c2cccc(C(F)(F)F)c2)C1=O (stereo not given) | -1 | nt | nt | nt | -3 | nt | nt | nt | nt
Cc1cc(Oc2cccnc2)ccc1NC(=O)CCc1c[nH]c2ccccc12 | -3 | nt | nt | nt | -6 | nt | nt | nt | nt
O=C1c2ccccc2NC(c2ccccc2)N1CCCN1CCOCC1 (stereo not given) | -2 | nt | 1 | 0 | 0 | nt | nt | nt | nt
CC(C)c1ccc(N(C(=O)c2ccco2)C(C(=O)NC2CCCC2)c2ccncc2)cc1 (stereo not given) | 8.0* | nt | 0 | 10* | -9 | 106* | 38* | 3 | 3
Cc1ccc(/C=C/C(=O)NC2CCCCCCC2)o1 | 8.0* | 0 | -9 | 11* | -2 | 99* | 49* | 20* | 4
CN(Cc1cn(Cc2ccccc2)nn1)S(=O)(=O)c1ccc(F)cc1Br | -1 | nt | nt | nt | nt | nt | nt | nt | nt
Oc1cccc(/C=N/N=C/c2cccc(O)c2O)c1O | 12* | nt | 4 | 8.9* | 0 | 37* | 18* | 13* | 7.4*
CC(C)C[C@H]1COc2cccc(N3CCCC3)c2S(=O)(=O)N1C | -3 | nt | nt | nt | nt | nt | nt | nt | nt
O=C1c2cccc3c(N4CCCCC4)ccc(c23)C(=O)N1CCO | 8.5* | 0 | 3 | 8.3* | -1 | 88* | 33* | 7.8* | 8.6*
OCCCNc1c2ccccc2nc2ccccc12 | 19* | nt | 16* | 13* | -11 | -15 | 119* | 145* | 1

Screening results: PubChem BioAssay, several laboratories
